Test results taken from PubChem BioAssay (NCI).
About 83,000 compounds went through this panel and 20% of them were active in at least one assay; those are over-represented in the sample as a whole.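 The endpoint reported here, percent growth, reads 100 for growth as untreated, 0 for no net growth and -100 for all cells dead.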 Values without a mark were called inactive. The source made the active and inactive calls. How the source made its calls: active means growth percent below 10; inactive means the rest.

Each compound was assayed on OVCAR-4 ovarian (assay: NCI-60 one-dose screen, 48 h (100 = growth as untreated, 0 = no growth, -100 = all killed)). Details: 10 µM unless noted.
`CC(CCc1ccc(Cl)c(Cl)c1)NCc1ccc(C(C)(C)C)cc1` (stereo not drawn) showed a growth of 88.1%.
For `O=Cc1ccc(O)c2ncccc12`, the growth was 5.69% (active).
Work on `CCCCOc1nc2ccccc2cc1C1CNC(=O)c2ccccc2N1` (stereo not drawn) yielded a growth of 47.7%.
Work on `COc1ccc2occ(C3=C(c4c[nH]c5ccccc45)C(=O)N(O)C3=O)c2c1` yielded a growth of 112%.
`N#CC1=C(NC=O)Oc2c(ccc3ccccc23)C1c1ccccc1` (stereo not drawn) was tested, and the growth was 64.5%.
`Fc1c[c-]c(-c2ccccn2)c(F)c1.[CH3-].[Pt+2].c1ccc(P(C[PH+](c2ccccc2)c2ccccc2)c2ccccc2)cc1` was tested, and the growth was -19.3% (active).
For `N=C1C(c2nc(-c3ccc(Br)cc3)cs2)=C(O)CN1CC1CCCO1` (stereo not drawn), the growth was 75%.
`NS(=O)(=O)c1cnccc1Sc1ccncc1S(N)(=O)=O` showed a growth of 118%.
Compound `N#Cc1c(-c2ccccn2)[nH]c(=S)[nH]c1=O` has a growth of 119%.

What follows are compounds tested on SK-OV-3 ovarian in the same assay as above. Details: 10 µM unless noted.
With `c1c[nH]c(CNC2CCCCC2)c1` the growth was 102%.
In the case of `COc1ccc2c(c1)CCCN2c1c2ccccc2nc2ccccc12`, the growth is reported as 37.5%.
Work on `CC/C=C/C/C=C/C/C=C/C/C=C/C/C=C/C/C=C/CCC(=O)Nc1ccn([C@@H]2O[C@H](CO)[C@@H](O)C2(F)F)c(=O)n1` yielded a growth of 22%.
`Cc1ccc2nc(NC(=O)CSc3nc(-c4ccccc4)c(C#N)c(=O)n3Cc3ccccc3)sc2c1` showed a growth of 82.1%.
For `NNC(=O)c1nc(N)n(-c2ccc(S(N)(=O)=O)cc2)n1`, the growth was 94.7%.
Work on `O=C(CC(SCc1ccccc1)c1ccccc1)c1ccccc1` (stereo not drawn) yielded a growth of 99.7%.
In the case of `COC1=C(OC)C(=O)C(OC)=C(OC)C1=O`, the growth is reported as 110%.
For `COC(=O)CCC1=C(C)C2=NC1=CC1=NC(=CC3=NC(=Cc4[nH]c(/c(=C(/C)O)c4C)=C2)C(C(C)=O)=C3C)C(C)=C1CCC(=O)OC`, the growth was 95.1%.
`CC1=CN2C(=O)C3C4=C(CCCC4)SC3N=C2CN1c1c(C)cccc1C` (stereo not drawn) showed a growth of 114%.
For `O=C(Nc1cccc(Oc2nnc(Cl)c3ccccc23)c1)Nc1ccc(Cl)c(C(F)(F)F)c1`, the growth was -44.1% (active).
For `CN1CCN(CCCOc2ccc3nc(Nc4ccc(F)c(F)c4)ccc3c2)CC1`, the growth was 49.6%.
In the case of `COc1ccccc1NC(=O)N/C(N)=N/c1nc2ccccc2s1`, the growth is reported as 40.5%.
`Cc1ccc(Nc2nc(N)nc(CSCC(=O)NN)n2)cc1` was tested, and the growth was 101%.
For `CC1CC(C(C)(C)C)C(=O)C(C(C)(C)C)C1` (stereo not drawn), the growth was 105%.
`O=C(O)c1ccc2c(c1Cl)C(=O)c1ccccc1C2=O` gave a growth of 102%.
Work on `N=c1sc(Cc2ccc(Cl)cc2)cn1CC(=O)c1ccc(F)cc1` yielded a growth of 107%.
In the case of `CCCCn1c(=O)c2c(nc3n2CCCN3CCc2ccc(OCC(=O)NCCN(CC)CC)cc2)n(CCCC)c1=O`, the growth is reported as 51.8%.
For `COc1ccc(NC(=O)c2nc(-c3cc(OC)c(OC)c(OC)c3)n(-c3cccc4ccccc34)n2)cc1OC`, the growth was 38.3%.
With `O=C1CCc2c(sc3[nH]c(=S)n(-c4ccc(OC(F)(F)F)cc4)c(=O)c23)C1` the growth was 104%.
`C[C@@]1(CCC#N)[C@H]2CC[C@@H]3[C@H]4[C@H](C(=O)/C=C/c5cccnc5)CC[C@]4(C#N)CC[C@@]3(C)[C@]2(C)CC[C@H]1C(=O)/C=C/c1cccnc1` gave a growth of 89.7%.
`Cc1c(C)c2c(c(C)c1OCC(=O)O)CC[C@@](C)(CCC[C@@H](C)CCC[C@@H](C)CCCC(C)C)O2` gave a growth of 53.3% [50 µM].
`O=C(NCCCNc1cc(-c2cn(-c3ccccc3)nc2-c2cccc(O)c2)ccn1)c1ccc(F)cc1` showed a growth of 30.1%.
In the case of `Cn1c(-c2c(N)n(Cc3ccc(C(F)(F)F)cc3)c3nc(C#N)c(C#N)nc23)nc2ccccc21`, the growth is reported as -4.02% (active).
Work on `Nc1nc(N)c2c(n1)NC(c1ccccc1)C1CCc3ccccc3C1=N2` (stereo not drawn) yielded a growth of 57.9%.
With `COc1ccc2[nH]c(O)c(/C=c3/cc4c(c(-c5cc(OC)c(OC)c(OC)c5)n3)=Nc3ccccc3-4)c2c1` the growth was 113%.
`CCOC(=O)c1c2ncccc2n2c(=O)n(-c3ccccc3C)nnc12` was tested, and the growth was 80.7%.
`COc1cccc(C(=O)NCCCNc2cc(-c3cn(-c4ccccc4)nc3-c3cccc(OC)c3)ccn2)c1` showed a growth of 48.8%.
`N[C@@H](CCCCNCC(=O)O)C(=O)O` was tested, and the growth was 103%.
Work on `CC(CCc1ccc(Cl)c(Cl)c1)NCc1ccc(C(C)(C)C)cc1` (stereo not drawn) yielded a growth of 93.6%.
